A selection: hits, their analogues and other compounds. The true share with any hit is near 15%.
DT40 TDP1 no CPT: qHTS for Inhibitors of human tyrosyl-DNA phosphodiesterase 1 (TDP1): qHTS in cells in absence of CPT. DT40 Tdp1-/- hTDP1 cells, no CPT, ATP luminescence, 48 h. Potency, µM (highest dose often 46.2 µM), actives largely listed as inhibitors. hit rate 15% among 420,000; also: nearly all actives have a fitted effect of over 55% in size
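Camptothecin absent (DMSO only). Human TDP1-complemented DT40 knockout cells, 400 cells/well, 37 °C for minimum 48 hr; ATP measured via CellTiter-Glo, 30 min dark incubation, luminescence.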
VP16 counter: Gal4-VP16 reporter inhibition counter-screen; Drosophila S2 Gal4-VP16 UAS-luciferase, luminescence, 20 h; hit rate 3.5% among 310,000; Potency, µM (doses to about 53.6 µM), usual class: inhibitors;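 also: Gal4-VP16 expression switched on by copper sulfate through the metallothionein promoter; nearly all actives have a fitted effect of over 50% in size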
TDP1 cell CPT: growth inhibition of DT40 Tdp1-/-;hTDP1 cells with camptothecin (screen for TDP1 inhibitors). chicken DT40 Tdp1-/-;hTDP1 cells + 20 nM CPT, ATP luminescence, 48 h. Potency, µM (top dose mostly 46.2 µM), usual class: inhibitors. hit rate 12% among 420,000. AID 686979; also: nearly all actives have a fitted effect of over 55% in size
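Chicken DT40 Tdp1-/- cells stably complemented with human TDP1 were seeded at 400 cells/well in medium containing 20 nM camptothecin, exposed to pin-transferred compounds, and grown at 37 °C for at least 48 hr. Viability was read as ATP luminescence.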
RORgamma inh: blocks mouse ROR gamma transcriptional activity; P51450; Drosophila S2 Gal4-RORgamma UAS-luciferase reporter, 20 h; Potency, µM (highest dose often 53.6 µM), usual class: inhibitors; hit rate 5.4% among 310,000; AID 2551; also: nearly all actives have a fitted effect of over 60% in size
Target sequence (P51450 whole entry, looked up, the tested form may be a part): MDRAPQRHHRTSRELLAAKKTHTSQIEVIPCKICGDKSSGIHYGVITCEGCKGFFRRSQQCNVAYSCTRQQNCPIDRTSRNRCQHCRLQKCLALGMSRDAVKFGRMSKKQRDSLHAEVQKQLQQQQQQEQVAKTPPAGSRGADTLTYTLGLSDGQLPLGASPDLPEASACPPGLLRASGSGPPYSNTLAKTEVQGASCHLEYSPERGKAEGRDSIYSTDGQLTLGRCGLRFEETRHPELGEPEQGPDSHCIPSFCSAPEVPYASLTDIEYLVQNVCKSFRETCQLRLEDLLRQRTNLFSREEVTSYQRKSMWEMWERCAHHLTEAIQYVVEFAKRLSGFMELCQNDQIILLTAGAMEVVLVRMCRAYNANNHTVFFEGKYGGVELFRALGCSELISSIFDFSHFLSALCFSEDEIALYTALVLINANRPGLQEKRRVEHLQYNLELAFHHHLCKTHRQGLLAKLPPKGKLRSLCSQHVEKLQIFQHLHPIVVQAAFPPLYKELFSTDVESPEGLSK
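In this cell-based reporter format, copper sulfate (700 uM final) drives Gal4–ROR gamma fusion expression from a metallothionein promoter in Drosophila Schneider cells; compounds preincubated 1 hr, reporter read after 20 hr at ambient temperature.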
ELG1 DNA repair: blocks ELG1-dependent DNA repair in HEK293T cells | AID 504467 | hit rate 2.3% among 330,000 | Potency, µM (top dose mostly 46.1 µM), most hits filed as inhibitors | HEK293T ELG1-luciferase reporter, luminescence, 16 h; DNA damage induced by 5-fluorouridine; also: nearly all actives have a fitted effect of over 55% in size
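Overnight (16 hr) co-exposure of 2,000 cells/well to 5-fluorouridine and compound at 37 °C preceded detection. Luciferase was quantified via ONE-Glo luminescence; loss of signal denotes inhibition.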
ALOX12 inh: ALOX12 (human) lipoxygenase inhibition; P18054; Potency, µM (highest dose often 108 µM), hits mostly inhibitors; purified 12hLO, xylenol orange hydroperoxide absorbance; AID 1671190; hit rate 1.1% among 580,000
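Hydroperoxide product was detected by ferrous iron/xylenol orange as the 573 to 405 nm absorbance ratio. Arachidonic acid at 40 uM (final) was turned over for 30 min at room temperature by 150 nM human 12hLO, pH 7.0 Hepes buffer, after 15 min compound preincubation.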
Hits are given with their value; n = inactive; u = inconclusive; x = no result shown; [ ] = another dose, or the depositor's remark. Calls follow the shape of the dose curve; as a rule, active = well fitted curve in the direction sought with a large enough effect; inconclusive = small, poorly fitted or top-dose-only effect, or another doubt; inactive = no such curve, though single readings can be large; an effect the other way counts as inactive or inconclusive.

SMILES	DT40 TDP1 no CPT	VP16 counter	TDP1 cell CPT	RORgamma inh	ELG1 DNA repair	ALOX12 inh
O=C(OCc1cccc(Cl)c1)c1cc(S(=O)(=O)N2CCCCC2)ccc1N1CCOCC1	29µM	n	16µM	n	u	n
CCc1nc(NCc2ccccn2)c2oc3ccccc3c2n1	15µM	u	15µM	n	18µM	u
N#C/C(=C(/O)CCl)c1nc(-c2ccccc2)cs1	15µM	n	13µM	n	u	u
Cn1c(SC2=CS(=O)(=O)c3ccccc32)nc2ccccc21	2.91µM	u	2.31µM	u	u	n
O=C(O)CCc1cc2n(n1)CCN(C(=O)c1ccccc1-n1cccc1)C2	x	x	x	x	x	n
CN(CCc1noc(C2CN(C(=O)c3ccncn3)C2)n1)C(=O)C1CC1	x	x	x	x	x	n
O=C(NCC(c1cccs1)N1CCOCC1)c1ccc(Cl)c(S(=O)(=O)N2CCOCC2)c1 (stereo not drawn)	n	n	n	n	u	n
O=C(COc1ccc(-c2nnc3n2CCCC3)cc1)Nc1cccc(F)c1	x	x	x	x	x	n
Cc1ccc(/C=C(/C#N)C(=O)NC2CCCC2)cc1C	x	x	x	x	x	n
Nc1nonc1C(=O)NCCNCc1ccccc1OCc1ccc(F)cc1	16µM	n	23µM	u	n	n
Cc1cccc(N2CCN(C(=O)C3CCCN(S(=O)(=O)c4ccc5c(c4)oc(=O)n5C)C3)CC2)c1C (stereo not drawn)	3.7µM	x	7.3µM	x	x	n
CCOc1ccc(OCC(=O)N2CCN(S(=O)(=O)c3ccccc3)CC2)cc1	n	x	n	x	x	n
Cc1cccc(NC(=S)N/N=C2\CC(C)(C)Oc3ccc(O)cc32)c1	2.6µM	3.2µM	3.7µM	4.5µM	u	u
C[C@H]1CN([C@@H](C)CO)S(=O)(=O)c2ccc(-c3ccc(C#N)cc3)cc2O[C@H]1CN(C)C(=O)CN(C)C	n	x	n	x	x	n
Cc1cc(=O)[nH]c(N/N=C/c2c(C)nn(-c3ccccc3)c2Cl)n1	23µM	u	23µM	u	n	n
CCc1nnc(NC(=O)c2sc3nc4cc(C)ccc4cc3c2N)s1	2.91µM	n	2.59µM	u	n	u
O=c1c([N+](=O)[O-])c(NC2CCCCC2)c2ccccc2n1-c1ccccc1	u	n	16.4µM	n	n	n
COc1cccc(CNC(=O)c2ccc3c(=O)n4nc(Nc5ccccc5)sc4nc3c2)c1	u	x	8.2µM	x	x	u
COc1ccc(NC(=S)N(CCCN2CCCC2)Cc2cccn2Cc2ccc(Cl)cc2)cc1Cl	21µM	n	15µM	u	u	n
Cc1ccc(-c2noc(CSc3ccccc3)n2)cc1	n	2µM	n	u	u	n
Cc1c(O)ccc(-c2[nH]ncc2-c2nc3ccccc3s2)c1O	u	n	u	n	u	n
CN1CCN(c2ccc(Cl)cc2NC(=O)c2ccc(S(=O)(=O)N3CCCCCC3)cc2)CC1	16.4µM	n	u	n	n	n
O=C(c1ccccn1)N1CCC(N2CCOC2=O)CC1	x	x	x	x	x	n[12.5 µM]
CC1CCN(C(=O)CSc2c3c(nc4ccc(Cl)cc24)CCCC3)CC1	16µM	x	21µM	x	x	u
COC(=O)c1sc2ccccc2c1-n1cccc1C(=O)C(=O)Nc1ccc(OC)cc1	u	n	u	n	13µM	n
SMILES	DT40 TDP1 no CPT	VP16 counter	TDP1 cell CPT	RORgamma inh	ELG1 DNA repair	ALOX12 inh
O=C1c2cnc3nc(SCc4cccc(Cl)c4)nn3c2CC2c3ccccc3CCN12 (stereo not drawn)	21µM	n	15µM	n	n	n
CCOc1cc(N2CCOCC2)c(OCC)cc1NC(=O)c1cccc(S(=O)(=O)N2CCOCC2)c1	u	x	n	x	16.4µM	n
CC(OC(=O)C1=NN(C)C(=O)CC1)C(=O)c1c[nH]c2ccccc12 (stereo not drawn)	x	x	x	x	x	n
NS(=O)(=O)c1ccc(C(=O)N2CCC3(CC2)Nc2ccccc2NC3=O)cc1	x	x	x	x	x	n
COc1cc2c(cc1OC)CN(C(=O)CCCN1C(=O)c3ccccc3C1=O)CC2	n	n	n	n	n	n
CCOC(=O)c1ccc(Nc2ncnc3ccccc23)cc1	n	n	u	u	u	n
Cc1cccc(Cn2c(C(C)(C)C)cc3cccnc32)c1	21µM	n	u	n	n	n
Oc1ccc(-c2ccccc2)cc1CN1CCCCCC1	18µM	n	u	n	n	n
COc1cccc(-c2c(-c3cc(OC)cc(OC)c3)n(C)c3ccc(-c4ccc5cc[nH]c5c4)cc23)c1	u	x	18.4µM	x	n	n
CCOc1ccc(S(=O)(=O)Nc2ccccc2C(=O)N/N=C/c2c(OC)ccc3ccccc23)cc1	n	5.6µM	n	6.3µM	n	n
COc1ccccc1NS(=O)(=O)c1cc([N+](=O)[O-])ccc1N/N=C/c1c[nH]c2ccccc12	u	u	u	n	u	n
COc1cc(NC(=O)c2ccc(-c3cccc(F)c3)o2)ccc1NC(=O)c1ccccc1Cl	18µM	x	18µM	x	u	n
Cc1ccc(C(=O)OCC(=O)NC2CCCC(C)C2C)cc1S(=O)(=O)N1CCCCC1 (stereo not drawn)	u	x	20.6µM	x	u	n
Oc1cccc(/C=N/N2CCN(c3ccccn3)CC2)c1	n	n	n	n	u	n
C#CCOC(=O)Nc1cnccc1C(F)(F)F	n	n	n	n	n	n
COc1cc(-c2nc3cnccn3c2Nc2c(C)cccc2C)ccc1O	u	n	u	n	n	n
N#CC(C#N)=NNc1ccc2cn[nH]c2c1	4.6µM	x	4.1µM	x	x	u
CC(C)CN1C(=O)CO[C@H](c2ccc(NC(=O)C3CCCC3)cc2)[C@H]1CO	x	x	x	x	x	n
Cn1cc(-c2nc3cncnc3n(CCN)c2=O)c2ccccc21	16.4µM	n	23.1µM	n	x	n
COc1ccc(Cn2c(SCc3ccc(C(=O)NCc4ccccc4F)cc3)nc3cccnc32)cc1	u	x	u	x	x	n
CCn1cc(S(=O)(=O)N2CCCC(c3nnnn3-c3ccccc3)C2)cn1 (stereo not drawn)	x	x	x	x	x	n
Cc1ccc(C(c2nnnn2C2CCCCC2)N2CCN3CCCC3C2)cc1 (stereo not drawn)	n	n	u	n	n	n
CCOc1cccc(-c2nnc3sc(-c4cc(OC)c(OC)cc4OC)nn23)c1	x	n	x	n	n	x
Cc1ccccc1CC(=O)NC1CCN(c2cc(-c3ccccc3)[nH]n2)C1 (stereo not drawn)	x	x	x	x	x	n
O=C(CSc1ccc(F)cc1)OCc1nc2ccsc2c(=O)[nH]1	x	x	x	x	x	n
